About 83,000 compounds went through this panel and 20% of them were active in at least one assay; those are over-represented in the sample as a whole.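 Step 1: grow cells in 96-well plates. Step 2: add test compound at a single concentration. Step 3: incubate 48 h. Step 4: record percent growth.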 Unmarked numbers belong to inactive results. The source made the active and inactive calls. Rule for the calls: active = growth percent below 10; inactive = the rest.
Experiments:
Test in all cases: NCI-60 one-dose screen, 48 h (100 = growth as untreated, 0 = no growth, -100 = all killed)
Settings in all cases: 10 µM unless noted
NCI-H23 lung = tested on: NCI-H23 lung
NCI-H226 lung = tested on: NCI-H226 lung
NCI-H322M lung = tested on: NCI-H322M lung
HOP-62 NSCLC = tested on: HOP-62 NSCLC
NCI-H460 lung = tested on: NCI-H460 lung
HOP-92 NSCLC = tested on: HOP-92 NSCLC
A549/ATCC NSCLC = tested on: A549/ATCC NSCLC
786-0 renal = tested on: 786-0 renal
COLO 205 colon = tested on: COLO 205 colon
NCI-H522 lung = tested on: NCI-H522 lung

| SMILES | growth (NCI-H23 lung) | growth (NCI-H226 lung) | growth (NCI-H322M lung) | growth (HOP-62 NSCLC) | growth (NCI-H460 lung) | growth (HOP-92 NSCLC) | growth (A549/ATCC NSCLC) | growth (786-0 renal) | growth (COLO 205 colon) | growth (NCI-H522 lung) |
| --- | --- | --- | --- | --- | --- | --- | --- | --- | --- | --- |
| Cc1cc2nc(C)c(C)nc2cc1C | 93.7% | 84% | 118% | 92.5% | 101% | 63.8% | 101% | 103% | 98.7% | – |
| O=[N+]([O-])c1ccc(-c2nc(N(CCO)CCO)c3ccccc3n2)o1 | -64.9% (active) | -24.7% (active) | -31% (active) | -20.7% (active) | -41.6% (active) | -44.8% (active) | -0.496% (active) | -40.4% (active) | -87.1% (active) | – |
| C=C(C)[C@@H]1CC[C@]2(CO)CC[C@]3(C)[C@H](CC[C@@H]4[C@@]5(C)CC[C@H](O)C(C)(C)[C@@H]5CC[C@]43C)[C@@H]12 | 25.9% | 37.5% | 68.9% | 43.2% | 31.4% | 36.4% | -3.89% (active) | -7.62% (active) | 52.5% | – |
| CCCCCCCCCCCCCCCCCCSC(=N)N | 63.5% | 84.1% | 88% | 81.6% | 52.7% | 11.1% | 80.6% | 61.9% | 3.95% (active) | – |
| O=S(=O)(O)c1ccc(O)c(C2CCCCC2)c1 | 112% | 98.4% | 103% | 87.4% | 108% | 93.2% | 96.6% | 91.1% | 105% | – |
| O=Cc1ccc(F)cc1 | 105% | 94.7% | 90.6% | 108% | 93.9% | 103% | 108% | 102% | 111% | – |
| C=CCc1cc(OC)c(OC)c(OC)c1 | 95.6% | 104% | 117% | 104% | 97.1% | 108% | 96.2% | 108% | 108% | – |
| O=C1NC(=O)/C(=C\c2ccncc2)N1 | 102% | 99.8% | 107% | 94.2% | 102% | 85.7% | 106% | 106% | 103% | – |
| O=c1n(CC2CO2)c(=O)n(CC2CO2)n1CC1CO1 (stereo not given) | 55.2% | 85.9% | 94% | 46% | 4.78% (active) | 48.6% | 49.4% | 36.9% | 70.1% | – |
| Nc1ccc2ccccc2c1-c1c(N)ccc2ccccc12 | 41.6% | 73.5% | 39.7% | 43% | 20.2% | 52.9% | – | 49.3% | 5.44% (active) | – |
| O=C(NCc1ccccc1)c1cccc([N+](=O)[O-])c1 | 110% | 105% | 96.7% | 94.6% | 103% | 77.8% | 88.2% | 94.9% | 116% | – |
| Oc1ccc2ccccc2c1CN1CCOCC1 | 104% | 105% | 112% | 122% | 115% | 102% | – | 109% | 106% | 110% |
| OCc1cccnc1 | 100% | 103% | – | 99.8% | 103% | 98.4% | 92.2% | 107% | 107% | 108% |
| C=C(OC(C)=O)c1ccccc1 | 97.1% | 107% | – | 85.5% | 102% | 87.5% | 86.7% | 104% | 109% | 88.5% |
| Oc1ccc(N=Cc2ccc(OCc3ccccc3)cc2)cc1 | 95.5% | 102% | – | 109% | 104% | 97.5% | 112% | 99.4% | 103% | 90.8% |
| C#CCSc1nnnn1-c1ccccc1 | 97.9% | 82.5% | – | 105% | 95.4% | 50.5% | 64% | 92% | 113% | 92.9% |
| ON1CCCC1 | 108% | 103% | – | 108% | 109% | 92.4% | 100% | 98.4% | 113% | 91.9% |

| SMILES | growth (NCI-H23 lung) | growth (NCI-H226 lung) | growth (NCI-H322M lung) | growth (HOP-62 NSCLC) | growth (NCI-H460 lung) | growth (HOP-92 NSCLC) | growth (A549/ATCC NSCLC) | growth (786-0 renal) | growth (COLO 205 colon) | growth (NCI-H522 lung) |
| --- | --- | --- | --- | --- | --- | --- | --- | --- | --- | --- |
| Nc1ccn(C2CC(N)C(CO)O2)c(=O)n1 (stereo not given) | 80.1% | 85.1% | – | 69.1% | 34.5% | 95.7% | 75.6% | 94.1% | 97.7% | 77.9% |
| O=[N+]([O-])c1c(O)c(CNCCCO)cc(CNCCCO)c1O | 106% | 101% | – | 106% | 119% | 90.8% | 95.4% | 118% | 120% | 121% |
| Cc1ccc(C2CCCCC2)cc1Br | 105% | 97.7% | – | 91.3% | 108% | 95% | 89.4% | 96.4% | 101% | 91.3% |
| C=C1C(=O)C2CCN1CC2 | 102% | 101% | – | 101% | 104% | 104% | 97% | 96.2% | 102% | -53.8% (active) |
| COC(CCCl)c1ccc(Cl)cc1 (stereo not given) | 107% | 101% | – | 114% | 107% | 121% | 95.4% | 100% | 111% | 74.6% |
| CC(=O)Oc1c(Cl)cccc1-c1ccccc1 | 111% | 98.9% | – | 103% | 102% | 94.8% | 89.9% | 104% | 111% | 94.3% |
| Clc1cccc(Cl)c1CSc1nc2ccccc2n2cccc12 | 90.6% | 99.1% | – | 101% | 105% | 94% | 95.4% | 96.9% | 91.2% | 68.3% |
| Cc1cc(C)cc(OCC(=O)O)c1 | 97% | 91.4% | – | 95.5% | 110% | 109% | 104% | 98.2% | 119% | 93.7% |
| COC(=O)C1=C(C)C(=O)CC1 | 120% | 109% | – | 114% | 118% | 113% | 112% | 108% | 141% | 101% |
| COc1cccc2c1Cc1ccccc1-2 | 94.9% | 94.4% | – | 113% | 110% | 106% | 107% | 110% | 109% | 103% |
| C#CC(O)c1ccccc1 (stereo not given) | 106% | 99.7% | – | 108% | 104% | 85.9% | 101% | 95.6% | 108% | – |
| CC(C)OCC(CCl)OC(=O)Nc1ccccc1 (stereo not given) | 93% | 100% | – | 104% | 105% | 89.5% | 102% | 100% | 111% | 98.4% |
| Nc1nnc2cc(F)ccc2n1 | – | 96.3% | 106% | 101% | 107% | 85.2% | 113% | 105% | 134% | 99.8% |
| O=S(Cc1ccccc1)/C(=C/NC(=S)Nc1ccccc1)c1ccccc1 (stereo not given) | 89.3% | 101% | – | 94.9% | 107% | 101% | 95.9% | 110% | 101% | 77% |
| COc1ccc(C(=O)C(=O)c2ccccc2)cc1 | – | 91.9% | 93.8% | 102% | 104% | 90.7% | 104% | 103% | 112% | 97.2% |
| COc1ccc(/C=N/NC(=O)COCC(=O)N/N=C/c2ccc(OC)cc2)cc1 | 107% | 99.5% | – | 117% | 107% | 92.5% | 98.3% | 106% | 111% | 107% |

From PubChem BioAssay (NCI)
